Measurements reported in PubChem BioAssay.
Active and inactive are the calls of the source.

Key:
[1] = E. coli DRC41 culture turbidity changes, primary screen, E. coli filamentation inducer project, strain DRC41, OD650, 48 h (AID 1152);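 also: E. coli MC1000 strain DRC41 lacking acrAB efflux pump and sulA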; details: E. coli DRC41 (acrAB sulA), higher = more signal, called active from +8 up or from −8 down
[2] = small-molecule binders of probe aLefty1, primary screen, biochemical, small-molecule microarray, 635/667 nm fluorescence (AID 1153); details: higher = more signal;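 also: score merges spot fluorescence with signal-to-noise ratio from the scanned slide images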
[3] = PSAC antagonists in infected red cells, primary screen, cell-based, P. falciparum Indochina, OD700, 1 h (AID 1154); details: P. falciparum Indochina infected RBC osmotic lysis, higher = more signal, called active from +8 up or from −8 down
[4] = PSAC antagonists in infected red cells, primary screen, cell-based, P. falciparum Indochina, OD700, 2 h (AID 1155);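 also: lysis reports solute entry through the parasite surface anion channel PSAC; channel blockers reduce lysis of infected cells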; details: P. falciparum Indochina infected erythrocytes, osmotic lysis OD700; higher = more signal, called active from +8 up or from −8 down
[5] = osmotic lysis modulators in infected erythrocytes, primary screen, PSAC antagonist project, cell-based, P. falciparum Indochina, OD700, 3 h (AID 1156); details: higher = more signal, called active from +8 up or from −8 down
[6] = PSAC antagonists in infected red cells, primary screen, cell-based, P. falciparum Indochina, OD700, 18 h (AID 1157); details: P. falciparum Indochina infected erythrocytes, osmotic lysis OD700, 18 h; higher = more signal, called active from +8 up or from −8 down
[7] = modulators of S6 phosphorylation in cells, primary screen, cell-based, A549, cytoblot, luminescence, serum-stimulated (AID 1158); details: A549 phospho-S6 cytoblot, 5 h, higher = more signal;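 also: serum-stimulated A549 lung adenocarcinoma cells; signal is phosphorylated S6 detected by cytoblot immunostaining with HRP secondary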
[8] = biological target: NADPH oxidase 2 (Homo sapiens) (UniProt P04839); assay: NOX2-dependent H2O2 signal modulators, primary screen, NOX inhibitor project, cell-based, HEK293-NOX2, PMA-stimulated, Amplex Red fluorescence (AID 1159); details: 45 min, higher = more signal, called active from +8 up or from −8 down; also: test concentration not given here
[9] = biological target: NADPH oxidase 4 (Homo sapiens) (UniProt Q9NPH5); assay: NOX4-dependent H2O2 signal modulators, primary screen, NOX inhibitor project, cell-based, HEK293-NOX4, tetracycline-induced, Amplex Red fluorescence (AID 1160); details: 45 min, higher = more signal, called active from +8 up or from −8 down
[10] = biological target: NADPH oxidase 5 (Homo sapiens) (UniProt Q96PH1); assay: NOX5-dependent H2O2 signal modulators, primary screen, NOX inhibitor project, cell-based, HEK293-NOX5, Amplex Red fluorescence (AID 1161); details: HEK293-NOX5, ionomycin, 45 min, higher = more signal
Sequence of NADPH oxidase 5 (Homo sapiens) (Q96PH1 whole entry, looked up): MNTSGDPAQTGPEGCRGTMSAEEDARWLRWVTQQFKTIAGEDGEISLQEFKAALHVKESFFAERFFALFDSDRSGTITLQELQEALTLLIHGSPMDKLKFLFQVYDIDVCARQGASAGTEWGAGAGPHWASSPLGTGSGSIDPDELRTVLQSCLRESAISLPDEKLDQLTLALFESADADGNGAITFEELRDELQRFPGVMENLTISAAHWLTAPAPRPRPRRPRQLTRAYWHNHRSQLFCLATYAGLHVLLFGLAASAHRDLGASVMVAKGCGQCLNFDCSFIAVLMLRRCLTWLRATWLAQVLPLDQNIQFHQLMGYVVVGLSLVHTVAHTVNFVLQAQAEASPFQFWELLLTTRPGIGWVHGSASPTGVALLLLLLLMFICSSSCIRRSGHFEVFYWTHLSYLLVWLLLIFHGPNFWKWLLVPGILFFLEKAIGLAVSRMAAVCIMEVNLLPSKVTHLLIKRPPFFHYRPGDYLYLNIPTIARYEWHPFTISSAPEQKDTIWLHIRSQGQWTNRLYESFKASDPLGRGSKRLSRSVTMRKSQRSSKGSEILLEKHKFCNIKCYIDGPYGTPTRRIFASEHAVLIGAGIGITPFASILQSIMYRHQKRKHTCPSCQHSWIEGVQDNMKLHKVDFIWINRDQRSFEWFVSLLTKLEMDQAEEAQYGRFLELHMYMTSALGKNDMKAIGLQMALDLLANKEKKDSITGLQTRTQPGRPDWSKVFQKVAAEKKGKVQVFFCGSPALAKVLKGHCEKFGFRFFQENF

Sequence of NADPH oxidase 2 (Homo sapiens) (P04839 whole entry, looked up): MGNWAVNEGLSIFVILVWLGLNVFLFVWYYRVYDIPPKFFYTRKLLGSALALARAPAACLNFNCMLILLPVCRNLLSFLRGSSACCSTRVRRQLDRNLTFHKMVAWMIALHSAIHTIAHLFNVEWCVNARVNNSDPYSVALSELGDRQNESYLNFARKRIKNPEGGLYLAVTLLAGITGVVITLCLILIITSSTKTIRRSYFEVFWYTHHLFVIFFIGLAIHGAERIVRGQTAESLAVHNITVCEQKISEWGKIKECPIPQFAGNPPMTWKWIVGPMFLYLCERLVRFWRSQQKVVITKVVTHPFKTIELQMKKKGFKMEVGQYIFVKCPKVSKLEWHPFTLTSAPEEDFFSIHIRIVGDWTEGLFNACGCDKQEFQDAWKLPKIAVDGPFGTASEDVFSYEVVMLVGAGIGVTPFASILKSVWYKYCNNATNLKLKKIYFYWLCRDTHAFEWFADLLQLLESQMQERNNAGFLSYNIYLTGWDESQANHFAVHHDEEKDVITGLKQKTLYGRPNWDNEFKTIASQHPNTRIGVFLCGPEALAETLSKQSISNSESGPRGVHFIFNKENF
Sequence of NADPH oxidase 4 (Homo sapiens) (Q9NPH5 whole entry, looked up): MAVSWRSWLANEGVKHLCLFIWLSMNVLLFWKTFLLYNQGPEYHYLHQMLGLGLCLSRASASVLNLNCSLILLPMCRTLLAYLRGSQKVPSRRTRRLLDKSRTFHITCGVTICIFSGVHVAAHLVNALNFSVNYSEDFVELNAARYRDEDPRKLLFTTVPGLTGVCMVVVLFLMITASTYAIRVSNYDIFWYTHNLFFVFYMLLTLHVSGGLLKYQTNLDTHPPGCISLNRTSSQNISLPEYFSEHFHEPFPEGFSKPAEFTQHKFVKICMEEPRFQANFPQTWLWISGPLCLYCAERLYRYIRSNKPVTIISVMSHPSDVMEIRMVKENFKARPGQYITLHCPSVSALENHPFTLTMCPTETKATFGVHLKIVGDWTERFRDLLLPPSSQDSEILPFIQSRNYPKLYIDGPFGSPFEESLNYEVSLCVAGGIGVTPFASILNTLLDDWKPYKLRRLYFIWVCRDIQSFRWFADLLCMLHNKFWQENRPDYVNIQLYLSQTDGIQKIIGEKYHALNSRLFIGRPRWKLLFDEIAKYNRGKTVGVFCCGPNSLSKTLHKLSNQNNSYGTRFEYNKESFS

SMILES | z-score [1] | composite z-score [2] | z-score [3] | z-score [4] | z-score [5] | z-score [6] | z-score [7] | z-score [8] | z-score [9] | z-score [10]
CC(C)(C)OC(=O)CC[C@@]1(C(N)=O)N=C(c2ccc(OCCCO)cc2)O[C@@H]1c1ccccc1N=[N+]=[N-] | 1.3 (inactive) | 0.224 | 30.8 (active) | 31.3 (active) | 2.05 (inactive) | 2.73 (inactive) | -0.207 | 1.57 (inactive) | -0.154 (inactive) | -1.44
O=C1c2ccccc2[C@](Cc2ccccc2I)(C(=O)O)[C@H](c2ccc(CO)cc2)N1Cc1ccccc1C(F)(F)F | -0.0668 (inactive) | 0.215 | 3.59 (inactive) | 1.01 (inactive) | 0.737 (inactive) | 0.915 (inactive) | -0.419 | 1.66 (inactive) | -0.832 (inactive) | -0.533
C=CCN1C(=O)[C@@]2(O[C@@H](CCO)[C@H]([Si](C)(C)c3ccc(OC)cc3)[C@H]2C)c2cc(NC(C)=O)ccc21 | -0.149 (inactive) | 0.0429 | 23.7 (active) | 8.14 (active) | 0.502 (inactive) | 1.26 (inactive) | 0.0792 | -1.07 (inactive) | -0.0526 (inactive) | -0.391
C=CC[C@]1(C(=O)O)N=C(c2ccc(OCCCO)cc2)O[C@H]1c1ccccc1CN=[N+]=[N-] | 0.0533 (inactive) | 0.0425 | 13.7 (active) | 1.93 (inactive) | -0.055 (inactive) | 0.665 (inactive) | -0.0651 | 0.324 (inactive) | 1.03 (inactive) | 1.58
CO[C@H]1O[C@H](CO)[C@@H](OC(=O)Nc2ccccc2-c2ccccc2)[C@H](OC(=O)Nc2ccccc2-c2ccccc2)[C@H]1OC(=O)Nc1ccccc1-c1ccccc1 | 0.236 (inactive) | 0.427 | 3.93 (inactive) | 1.27 (inactive) | -0.623 (inactive) | 1.16 (inactive) | 0.311 | 1.26 (inactive) | -0.874 (inactive) | -0.439
COc1ccc(C#Cc2ccc3c(c2)[C@]2(C(=O)N3)[C@H](c3ccc(OCCO)cc3)N3[C@H](c4ccccc4)[C@H](c4ccccc4)OC(=O)[C@H]3[C@@H]2C(=O)Nc2nc3ccccc3s2)cc1 | 1.84 (inactive) | 0.547 | 2.24 (inactive) | 2.11 (inactive) | 2.04 (inactive) | 1.94 (inactive) | 0.418 | 1.7 (inactive) | 0.74 (inactive) | 0.177
COc1cc2c(cc1O)C(c1ccc(CN3CCCC3)cc1)N(Cc1sc3ccccc3c1Cl)CC2 (stereo not given) | 0.13 (inactive) | -0.113 | 12.5 (active) | 2.66 (inactive) | 0.913 (inactive) | 1.7 (inactive) | 0.0223 | -3.44 (inactive) | -3.41 (inactive) | -4
CN(C)CCCCCCNC(=O)[C@@H]1C[C@@H]2C(=O)N[C@@H](Cc3ccccc3)C(=O)N2[C@@H]1c1cccc(OCCO)c1 | 0.392 (inactive) | 0.073 | 3.81 (inactive) | 0.415 (inactive) | 0.407 (inactive) | 0.154 (inactive) | -0.243 | 1.08 (inactive) | 1.4 (inactive) | 1.4
O=C1c2ccccc2[C@@]2(Cc3ccccc3N(Cc3ccccc3)C2=O)[C@H](c2ccc(CO)cc2)N1Cc1ccccc1C(F)(F)F | 0.165 (inactive) | 0.152 | 1.92 (inactive) | -0.0022 (inactive) | 0.678 (inactive) | -0.112 (inactive) | -0.106 | -2.24 (inactive) | 0.148 (inactive) | 1.77
CCOC(=O)N1C(c2ccc(OCCCO)cc2)=NC(C(=O)OC)N1C(=O)OCC (stereo not given) | 1.28 (inactive) | 0.371 | 20.5 (active) | 2.44 (inactive) | 0.873 (inactive) | -1.07 (inactive) | 1.02 | -1.43 (inactive) | 0.403 (inactive) | 0.203
COc1ccc([Si](C)(C)[C@@H]2[C@@H](CCO)O[C@]3(C(=O)N(Cc4cccc(N5CCCCC5=O)c4)c4ccccc43)[C@H]2C)cc1 | -0.402 (inactive) | 0.236 | 5.77 (inactive) | 2.69 (inactive) | 0.703 (inactive) | 2 (inactive) | -0.549 | -2.79 (inactive) | -0.322 (inactive) | 1.54
CCOC(=O)C1=C[C@@H](C(C)(C)C)N(S(=O)(=O)c2ccc(C)cc2)[C@H]1c1ccc(Cl)c(Cl)c1 | -1.27 (inactive) | 0.157 | 1.92 (inactive) | 1.15 (inactive) | -0.335 (inactive) | 0.659 (inactive) | -0.359 | -0.739 (inactive) | 0.0493 (inactive) | 0.263
C=CCN1C(=O)[C@@]2(O[C@@H](CCO)[C@H]([Si](C)(C)c3ccc(OC)cc3)[C@H]2C)c2cc(N3C(=O)COc4ccccc43)ccc21 | -0.37 (inactive) | 0.0012 | 24.5 (active) | 11.4 (active) | -0.122 (inactive) | 2.68 (inactive) | 0.175 | -0.548 (inactive) | -0.111 (inactive) | 0.0948
[N-]=[N+]=NCc1ccccc1[C@H]1OC(c2ccc(OCCCO)cc2)=N[C@@]1(Cc1ccccc1)C(=O)O | -1.02 (inactive) | -0.166 | 17.6 (active) | 1.59 (inactive) | -0.907 (inactive) | 0.246 (inactive) | -0.239 | 0.861 (inactive) | 1.27 (inactive) | 1.65
CC1CC/C=C\[C@H]2OC34C=CCN(CCN5CCOCC5)C(=O)[C@H]3N(CCCCCO)C(=O)[C@@H]4C2C(=O)O1 (stereo not given in full) | -0.346 (inactive) | -0.409 | 0.851 (inactive) | 0.618 (inactive) | 0.007 (inactive) | 0.257 (inactive) | 0.165 | 0.545 (inactive) | -0.277 (inactive) | 1.03
COCCOC(=O)N1C(=O)[C@@]2(c3ccccc31)[C@H](c1ccc(O)cc1)N1[C@H](c3ccccc3)[C@H](c3ccccc3)OC(=O)[C@H]1[C@@H]2C(N)=O | 0.0672 (inactive) | -0.379 | 2 (inactive) | 1.18 (inactive) | 1.34 (inactive) | 0.44 (inactive) | -0.0639 | -0.198 (inactive) | -0.747 (inactive) | -0.0275
COc1ccc([Si](C)(C)[C@H]2[C@H](CCO)O[C@@]3(C(=O)N(Cc4cccc(N5C(=O)c6cccc7cccc5c67)c4)c4ccccc43)[C@@H]2C)cc1 | 0.0084 (inactive) | -0.012 | 1.54 (inactive) | 2.2 (inactive) | 0.712 (inactive) | 1.31 (inactive) | 1.26 | -0.139 (inactive) | 0.61 (inactive) | 1.6
NC(=O)NCC#Cc1ccc2c(c1)[C@]1(C(=O)N2)[C@H](c2ccccc2OCCO)N2[C@H](c3ccccc3)[C@H](c3ccccc3)OC(=O)[C@H]2[C@@H]1C(=O)N1CCCCCCC1 | 1.01 (inactive) | 2.71 | 1.71 (inactive) | 0.786 (inactive) | 1.19 (inactive) | 0.443 (inactive) | -0.281 | 1.87 (inactive) | 0.893 (inactive) | 0.768
COCCOC(=O)N1C(=O)[C@@]2(c3cc(C#Cc4ccc(OC)cc4)ccc31)[C@H](c1ccc(OCCO)cc1)N1[C@H](c3ccccc3)[C@H](c3ccccc3)OC(=O)[C@H]1[C@@H]2C(=O)N1CCc2cc(OC)c(OC)cc2C1 | 2.55 (inactive) | 0.212 | 4.14 (inactive) | 1.8 (inactive) | -0.867 (inactive) | 0.608 (inactive) | 1.02 | 0.576 (inactive) | 0.459 (inactive) | 1.27
COc1ccc([Si](C)(C)[C@@H]2[C@@H](CC(=O)N3Cc4ccccc4C[C@H]3CO)O[C@]3(C(=O)N(Cc4cccc(N5C(=O)COc6ccccc65)c4)c4ccccc43)[C@H]2C)cc1 | 2.59 (inactive) | -0.286 | 4.94 (inactive) | 1.18 (inactive) | -0.0434 (inactive) | 0.208 (inactive) | 4.59 | -0.387 (inactive) | 0.518 (inactive) | 0.827
CC(C)NC(=O)[C@@]1(c2ccc([N+](=O)[O-])cc2)CC(=O)N(C(C)C)[C@@H]1c1ccc(CO)cc1 | 1.58 (inactive) | -0.82 | 1.93 (inactive) | -0.672 (inactive) | -0.641 (inactive) | -0.945 (inactive) | 1.31 | -0.379 (inactive) | 0.354 (inactive) | 0.0654
CC(c1ccccc1)C(O)C1C=CC2C(=O)N(c3ccccc3)C(=O)C2N1Nc1ccccc1F (stereo not given) | 0.207 (inactive) | 0.0146 | 0.784 (inactive) | -0.11 (inactive) | -0.597 (inactive) | -0.865 (inactive) | 0.0297 | -0.652 (inactive) | -0.714 (inactive) | 0.381
[N-]=[N+]=NCc1ccccc1[C@@H]1OC(c2ccc(OCCCO)cc2)=N[C@]1(Cc1ccccc1)C(=O)O | -0.235 (inactive) | 0.0429 | 15.6 (active) | 2.07 (inactive) | -0.143 (inactive) | 0.786 (inactive) | -0.117 | 0.174 (inactive) | 1.1 (inactive) | 1.74
CCOC(=O)C[C@H]1[C@H](OC(=O)c2ccc(C(=O)c3ccccc3)cc2)[C@@H](NC(=O)c2ccc3ccccc3n2)c2cc(OCCCO)ccc2N1C(=O)c1ccc2ccccc2n1 | 1.14 (inactive) | 0.464 | 5.2 (inactive) | 1.1 (inactive) | -0.327 (inactive) | 0.579 (inactive) | 0.495 | -0.0371 (inactive) | 0.532 (inactive) | 1.03
C=CCOC(=O)[C@@H]1[C@H]2C(=O)O[C@H](c3ccccc3)[C@H](c3ccccc3)N2[C@H](c2ccc(OCCOC(=O)[C@H]3C[C@H]4C(=O)N[C@@H](CC(C)C)C(=O)N4[C@H]3c3cccc(OCCO)c3)cc2)[C@@]12C(=O)Nc1ccc(I)cc12 | -0.0888 (inactive) | 0.185 | 2.85 (inactive) | -0.154 (inactive) | 0.789 (inactive) | -1.24 (inactive) | 0.456 | 1.07 (inactive) | 1.02 (inactive) | 0.73
